# Data: publication PMC11062922 (Nature Chemical Biology, 2023)
# Read-outs that look alike come from different tables or passages of the source.
# Key:
# [1] = tested on: AAK1; parameters: species or system human, MV4-11 + K-562 + COLO205 + SK-N-BE2 + OVCAR-8; conditions: read-out: apparent Kd, n = 1
# [2] = tested on: BMP2K; parameters: species or system human, MV4-11 + K-562 + COLO205 + SK-N-BE2 + OVCAR-8; conditions: read-out: apparent Kd, n = 1
# [3] = tested on: CLK1; parameters: species or system human, MV4-11 + K-562 + COLO205 + SK-N-BE2 + OVCAR-8; conditions: read-out: apparent Kd, n = 1
# [4] = tested on: CLK4; parameters: species or system human, MV4-11 + K-562 + COLO205 + SK-N-BE2 + OVCAR-8; conditions: read-out: apparent Kd, n = 1
# [5] = target: Q6ZSR9 (human, UniProt Q6ZSR9); parameters: species or system MV4-11 + K-562 + COLO205 + SK-N-BE2 + OVCAR-8; conditions: read-out: apparent Kd, n = 1
# Chain of Q6ZSR9 (Q6ZSR9 whole entry, looked up): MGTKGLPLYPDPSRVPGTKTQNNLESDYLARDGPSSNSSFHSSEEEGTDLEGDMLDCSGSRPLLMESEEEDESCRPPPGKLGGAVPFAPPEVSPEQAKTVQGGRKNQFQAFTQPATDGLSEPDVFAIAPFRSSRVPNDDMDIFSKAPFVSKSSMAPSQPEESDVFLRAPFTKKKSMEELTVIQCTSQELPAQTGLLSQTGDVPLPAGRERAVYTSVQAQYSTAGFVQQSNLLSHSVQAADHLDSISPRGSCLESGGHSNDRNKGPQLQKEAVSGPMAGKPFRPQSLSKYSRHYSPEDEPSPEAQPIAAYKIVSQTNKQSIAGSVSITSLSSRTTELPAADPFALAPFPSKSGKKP
# [6] = tested on: CSNK2A1;CSNK2A3; parameters: species or system human, MV4-11 + K-562 + COLO205 + SK-N-BE2 + OVCAR-8; conditions: read-out: apparent Kd, n = 1
# [7] = tested on: GAK; parameters: species or system human, MV4-11 + K-562 + COLO205 + SK-N-BE2 + OVCAR-8; conditions: read-out: apparent Kd, n = 1
# [8] = tested on: NUAK1; parameters: species or system human, MV4-11 + K-562 + COLO205 + SK-N-BE2 + OVCAR-8; conditions: read-out: apparent Kd; compound concentrations:100 nM and 1000 nM (sheet 'Samples'); n = 1
# [9] = tested on: PAK4; parameters: species or system human, MV4-11 + K-562 + COLO205 + SK-N-BE2 + OVCAR-8; conditions: read-out: apparent Kd; compound concentrations:100 nM and 1000 nM (sheet 'Samples'); n = 1
# [10] = tested on: SIK2; parameters: species or system human, MV4-11 + K-562 + COLO205 + SK-N-BE2 + OVCAR-8; conditions: read-out: apparent Kd; compound concentrations:100 nM and 1000 nM (sheet 'Samples'); n = 1
# [11] = tested on: GSK3A; parameters: species or system human, MV4-11 + K-562 + COLO205 + SK-N-BE2 + OVCAR-8; conditions: read-out: apparent Kd; compound concentrations:100 nM and 1000 nM (sheet 'Samples'); n = 1
# [12] = tested on: GSK3B; parameters: species or system human, MV4-11 + K-562 + COLO205 + SK-N-BE2 + OVCAR-8; conditions: read-out: apparent Kd; compound concentrations:100 nM and 1000 nM (sheet 'Samples'); n = 1
# [13] = tested on: FLT4; parameters: species or system human, MV4-11 + K-562 + COLO205 + SK-N-BE2 + OVCAR-8; conditions: read-out: apparent Kd; compound concentrations: 100 nM and 1000 nM (sheet 'Samples'), CATDS: 0.17294643484613401; n = 1
# [14] = tested on: RET; parameters: species or system human, MV4-11 + K-562 + COLO205 + SK-N-BE2 + OVCAR-8; conditions: read-out: apparent Kd, n = 1
# [15] = tested on: CSNK2A2; parameters: species or system human, MV4-11 + K-562 + COLO205 + SK-N-BE2 + OVCAR-8; conditions: read-out: apparent Kd; compound concentrations: 100 nM and 1000 nM (sheet 'Samples'), CATDS: 2.7289326995804501E-2; n = 1
# [16] = tested on: MELK; parameters: species or system human, MV4-11 + K-562 + COLO205 + SK-N-BE2 + OVCAR-8; conditions: read-out: apparent Kd, n = 1
# [17] = compound concentrations:100 nM and 1000 nM (sheet 'Samples')
structure (smiles),measurement,setting,value
CS(=O)(=O)Nc1ccc(-c2ccnc3[nH]ccc23)cc1 [GSK993273A],potency estimated from few doses,[1]; [17],1890 nM
same,potency estimated from few doses,[2]; [17],2000 nM
same,potency estimated from few doses,[3]; [17],1110 nM
same,potency estimated from few doses,[4]; [17],1440 nM
same,potency estimated from few doses,[5]; [17],2010 nM
Cc1cccc(Nc2nc(N[C@H]3CCNC3)ncc2C(N)=O)c1.Cl [GSK2197149A],potency estimated from few doses,[1]; [17],64.6 nM
same,potency estimated from few doses,[2]; [17],540 nM
same,potency estimated from few doses,[6]; [17],2150 nM
same,potency estimated from few doses,[7]; [17],343 nM
same,potency estimated from few doses,[8],1690 nM
same,potency estimated from few doses,[9],562 nM
same,potency estimated from few doses,[5]; [17],85.6 nM
same,potency estimated from few doses,[10],603 nM
CCCc1cc(N2CCCN(C)CC2)nc2sc3c(N)ncnc3c12 [BI00604564],potency estimated from few doses,"[1]; compound concentrations: 100 nM and 1000 nM (sheet 'Samples'), CATDS: 0.13729874027545599",1990 nM
same,potency estimated from few doses,"[7]; compound concentrations: 100 nM and 1000 nM (sheet 'Samples'), CATDS: 0.27765104438225702",516 nM
same,potency estimated from few doses,"[5]; compound concentrations: 100 nM and 1000 nM (sheet 'Samples'), CATDS: 0.16382983501134099",1310 nM
CNCc1ccc(-c2cc(-c3nc(-c4ccc(S(=O)(=O)C(C)C)cc4)cnc3N)on2)cc1 [VE-822],potency estimated from few doses,[1]; [17],1850 nM
same,potency estimated from few doses,[11],684 nM
same,potency estimated from few doses,[12],810 nM
same,potency estimated from few doses,[5]; [17],1240 nM
CN(c1ccc(NC(=O)NCCN2CCOCC2)cc1)c1ccnc(Nc2ccc(CS(C)(=O)=O)cc2)n1.Cl [GW830365A],potency estimated from few doses,"[1]; compound concentrations: 100 nM and 1000 nM (sheet 'Samples'), CATDS: 5.9294254337115E-2",785 nM
same,potency estimated from few doses,"[2]; compound concentrations: 100 nM and 1000 nM (sheet 'Samples'), CATDS: 5.1935568412460401E-2",1150 nM
same,potency estimated from few doses,[13],109 nM
same,potency estimated from few doses,"[5]; compound concentrations: 100 nM and 1000 nM (sheet 'Samples'), CATDS: 5.6296915490776901E-2",904 nM
same,potency estimated from few doses,"[14]; compound concentrations: 100 nM and 1000 nM (sheet 'Samples'), CATDS: 9.0906950139660506E-2",308 nM
c1ccc(-c2n[nH]cc2Nc2ccnc3ccccc23)nc1 [GW694077X],potency estimated from few doses,"[1]; compound concentrations: 100 nM and 1000 nM (sheet 'Samples'), CATDS: 0.15981280907647699",22.9 nM
same,potency estimated from few doses,"[2]; compound concentrations: 100 nM and 1000 nM (sheet 'Samples'), CATDS: 0.12898106830803699",31.6 nM
same,potency estimated from few doses,"[3]; compound concentrations: 100 nM and 1000 nM (sheet 'Samples'), CATDS: 6.3259021647505201E-2",116 nM
same,potency estimated from few doses,"[4]; compound concentrations: 100 nM and 1000 nM (sheet 'Samples'), CATDS: 2.8276062957920199E-2",948 nM
same,potency estimated from few doses,"[6]; compound concentrations: 100 nM and 1000 nM (sheet 'Samples'), CATDS: 2.9027112719044901E-2",870 nM
same,potency estimated from few doses,[15],1070 nM
same,potency estimated from few doses,"[7]; compound concentrations: 100 nM and 1000 nM (sheet 'Samples'), CATDS: 2.8408815024035201E-2",933 nM
same,potency estimated from few doses,"[16]; compound concentrations: 100 nM and 1000 nM (sheet 'Samples'), CATDS: 2.6674495002574999E-2",1150 nM
same,potency estimated from few doses,"[5]; compound concentrations: 100 nM and 1000 nM (sheet 'Samples'), CATDS: 0.16373298432482",22.1 nM
CNc1cc(-c2ccc3c(N)n[nH]c3c2)nc(N)n1 [GSK2224810A],potency estimated from few doses,[1]; [17],781 nM
same,potency estimated from few doses,[2]; [17],1040 nM
same,potency estimated from few doses,[3]; [17],314 nM
same,potency estimated from few doses,[4]; [17],154 nM
same,potency estimated from few doses,[16]; [17],898 nM
same,potency estimated from few doses,[5]; [17],687 nM
same,potency estimated from few doses,[14]; [17],1070 nM
